# An excerpt weighted towards active compounds, which were near 21% of everything screened.
# Pf growth 96h: inhibits malaria parasite growth, 96 h; actives 6.9% (n = 320,000); P. falciparum luciferase reporter growth, 96 h; Potency, µM (top dose mostly 28.7 µM), hits mostly inhibitors
#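 96 h incubation, 37 C, 5% CO2, of luciferase-reporter P. falciparum-infected RBCs (2% hematocrit, 0.05% parasitemia final) with test compounds; endpoint luminescence.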
# Pf growth 48h: inhibits P. falciparum growth in the first generation, 48 h | P. falciparum luciferase growth in erythrocytes, 48 h | Potency, µM (titrated, usually from 28.7 µM), actives largely listed as inhibitors | actives 5.9% (n = 310,000) | AID 504832
#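 Cell-based growth assay: transgenic P. falciparum expressing firefly luciferase, cultured in red cells within RPMI 1640 containing 0.5% w/v Albumax, 24 mM bicarbonate and gentamycin. A drop in luciferase activity indicates inhibition.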
# Sm TGR inh: inhibitors of Schistosoma mansoni thioredoxin glutathione reductase; purified TGR, DTNB reduction, TNB absorbance 405 nm; Potency, µM (doses to about 114 µM), most hits filed as inhibitors; actives 3% (n = 360,000); AID 485364; note: nearly all actives have a fitted effect of over 60% in size
#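 Kinetic colorimetric format: TGR-catalysed, NADPH-driven DTNB reduction monitored via TNB absorbance. Enzyme dispensed at 20 nM; compound exposure 15 min at room temperature before reaction start.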
# Shiga inhibitor: inhibitors of Shiga toxin in Vero cells; inhibition, % at 38.7 µM; Vero cells, Shiga toxin protein synthesis inhibition reporter; actives 9.2% (n = 290,000); AID 2315; in the data active = inhibition mostly above about 28%, no sharp cut-off; inactive = mostly below about 43%
# CHX counter: counter-screen for Shiga toxin inhibitors: cycloheximide protein synthesis inhibition | cell reporter, cycloheximide protein synthesis inhibition counterscreen | actives 12% (n = 300,000) | max response, %; in the data active = max response mostly above about 13%, no sharp cut-off; inactive = mostly below about 14%; note: read at 38.3 µM for the half of the compounds with a filed dose
# NS1 function inh: blocks influenza NS1 protein function; Potency, µM (doses to about 46.1 µM); actives 0.4% (n = 270,000); calls by dose curve; note: actives are rising curves; nearly all actives have a fitted effect of over 50% in size
#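 Recovery from NS1-induced slow growth read by OD600 in budding yeast switched to galactose assay medium (pH 6.0, -URA) at 1:100 dilution. Compound 23 nl per well; the matching strain lacking NS1 serves as control.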
# A number is an active result; n = inactive; u = inconclusive; x = no result shown; ! = repeats disagree; [ ] = another dose, or the depositor's remark. Unless noted, calls come from the whole dose curve; as a rule, active = well fitted curve in the direction sought with a large enough effect; inconclusive = small, poorly fitted or top-dose-only effect, or another doubt; inactive = no such curve, though single readings can be large; an effect the other way counts as inactive or inconclusive.
SMILES,Pf growth 96h,Pf growth 48h,Sm TGR inh,Shiga inhibitor,CHX counter,NS1 function inh
O=C(Nc1ccc(F)cc1F)N1CCCC(c2nc(-c3ccc(F)cc3)no2)C1 (stereo not drawn),n,n,x,n,23,n
COc1ccc(C)cc1Nc1nc(-c2c[nH]c3ccccc23)cs1,2.1µM,u,n,n,n,u
COc1cc(C2=Nc3ccc(Br)cc3C(c3ccccc3)N2CC(=O)NN)cc(OC)c1OC (stereo not drawn),u,8.28µM,n,n,n,n
Cc1noc(N)c1C(=O)Nc1ccc(F)cc1,2.08µM,n,n,n,n,n
COc1ccc(S(=O)(=O)NCC(c2ccco2)N2CCOCC2)cc1C (stereo not drawn),x,x,n,x,x,x
COC(=O)C1CSc2[nH]c(=O)sc2C1c1ccc(OC)c(OC)c1 (stereo not drawn),u,10µM,n,n,n,n
COc1ccc(C(CC(=O)N2CCCC(C)C2)c2c(OC)cc(OC)c3ccc(=O)oc23)cc1 (stereo not drawn),u,12µM,n,n,n,n
O=C(O)[C@@H]1[C@@H](C(=O)Nc2ncccn2)[C@@H]2C=C[C@@H]1O2,x,x,x,x,x,n
CC1=CCC(COC(=O)Nc2ccccc2)CC1 (stereo not drawn),n,n,n,82,51,n
COc1ccc(S(=O)(=O)c2c(SC)nn(CC(=O)Nc3ccc(C)c(Cl)c3)c2N)cc1,x,x,n,x,x,x
CCOc1ccccc1CNC(=O)C1CCN(S(=O)(=O)c2c(C)noc2/C=C/c2ccc(C)cc2)CC1,x,x,n,x,x,x
O=C(N/N=C/C(Br)=C\c1ccccc1)c1ccc2nc[nH]c2c1,u,n,n,n,19,n
CCCC1=[N+](CC(C)=O)CCn2c(C)ccc21,n,u,28µM,n,n,x
Cn1c2ccccc2c2ncn(CCC3=CCCCC3)c(=O)c21,u,u,n,n,17,n
C#CCOCCOCCOCCNc1nc(N2CCN(C(=O)[C@H](CCC(=O)O)n3cc(C(N)Cc4ccc(O)cc4)nn3)CC2)nc(N2CCN(C(=O)[C@H](Cc3ccc(O)cc3)n3cc(C(N)CC(C)C)nn3)CC2)n1 (stereo partly drawn),n,n,14.1µM,n,n,n
Cc1cc(C)c(S(=O)(=O)NCC23C=CC(O2)C2C(=O)N(c4ccccc4)C(=O)C23)c(C)c1 (stereo not drawn),n,n,4.5µM,n,n,n
Cc1ccc(CCNC(=O)C2CCCN(S(=O)(=O)c3cccc4nsnc34)C2)cc1 (stereo not drawn),4.15µM,x,n,n,n,n
COc1ccc(N2C(=O)c3ccccc3S2(=O)=O)cc1,n,2.94µM,n,n,n,n
COc1ccc(C2=C(C=Nc3c(C)n(C)n(-c4ccccc4)c3=O)C(c3ccccc3C)c3ccccc3O2)cc1OC (stereo not drawn),x,0.33µM,n,n,n,u
COC(=O)C1=C(C)Nc2nnnn2C1c1ccc(Cl)cc1Cl (stereo not drawn),u,4.7µM,n,n,n,n
Cn1cc(CN2CCCC(C(=O)c3ccc(-c4ccccc4)c(F)c3)C2)cn1 (stereo not drawn),u,u,n,n,n,n
Cc1cc(=O)oc2ccc(OCC(=O)N3CCC(C)CC3)cc12,n,n,18µM,n,n,n
COC(=O)[C@]1(C)CCC[C@@]2(C)C3CC[C@@]4(C)C[C@]3(CCC21)CC(=O)N4Cc1ccc(OC)cc1 (stereo partly drawn),1.5µM,1.7µM,n,x,x,x
COC(=O)c1sccc1NC(=O)/C=C/c1ccc(Cl)cc1Cl,u,n,n,n,n,n
CC1=NN(c2ccc(Br)cc2)C(=O)/C1=C/c1cccs1,n,n,n,n,n,n
SMILES,Pf growth 96h,Pf growth 48h,Sm TGR inh,Shiga inhibitor,CHX counter,NS1 function inh
C=CCc1cccc(/C=N/NC(=O)c2ccccc2OC)c1O,u,u,n,135,30,x
O=C(O)CCCCNS(=O)(=O)/C=C/c1ccccc1,n,n,n,n,n,x
O=C(c1ccc(Cl)cc1)c1cnc(Nc2ccccc2Cl)s1,n,n,n,120.2,50.0,n
COc1ccc(-c2nc(N)nc(C(F)(F)F)c2-c2csc(C)n2)c(O)c1,n,n,n,n,n,n
CCOCCSc1c(C)cnc2c1c(=O)n(C)c(=O)n2C,x,x,n,x,x,x
COc1ccc(C)cc1-n1cnc2cc(C(=O)NC3CCCC3)ccc21,x,x,n,x,x,x
O=C(c1ccc(F)cc1)N(C(=O)c1ccc(F)cc1)c1ncccn1,n,u,n,n,n,x
N#CCN1C(=O)C2CCCN2c2ccc(S(=O)(=O)N3CCOCC3)cc21 (stereo not drawn),n,u,u,n,n,n
CC(=O)Nc1ccccc1C(=O)OCc1ccccc1F,u,n,n,n,29,n
CCc1ccccc1NC(=O)CN(C)C(=O)CSc1nnc(Nc2ccc(C)cc2)s1,u,n,n,n,n,n
Cc1c(C(=O)NCCCN2CCCC2=O)oc2c(Cl)cccc12,n,n,n,x,x,x
CCNS(=O)(=O)c1ccc(NC(=O)Nc2ccccc2OC)cc1,n,n,n,n,9.5,n
COCCCNC(=O)c1cc(Nc2ccc(OC)cc2OC)nc2ccccc12,n,n[0.00184 µM],n,n,n,n
O=C(COC(=O)c1ccccc1F)NC(=O)NC1CCCC1,n,n,n,x,x,x
O=C(c1ccccc1)N1CCCCC(Cl)C1=O (stereo not drawn),n,n,n,n,n,x
CCCCCCCNC(=O)C1(CC2CC(c3cccc(Br)c3)=NO2)CCN(C(=O)c2ccccc2)CC1 (stereo not drawn),u,13µM,n,x,x,x
c1ccc(CSc2nnc(Cc3ccccn3)o2)cc1,x,n,n,n,25,n
O/N=C(/c1ccccc1)c1cc2cc(Br)cc(Br)c2o1,n,n,n,n,n,n
